Compounds with a hit are over-represented: about 6.6% of the library has one in this group of screens.
GDH-TPI counter-1: GDH-TPI coupled enzyme inhibition counter-screen; 360,000 tested, 1.2% active; inhibition, % at 4.8 µM; GDH-TPI coupled enzyme counterscreen, NADH absorbance; AID 588335; in the data active means inhibition above about 30%
BoNT A protease: BoNT A light chain protease inhibition. inhibition, % at 10 µM. AID 588499. 360,000 tested, 0.17% active. multiplex microsphere protease substrate cleavage, flow cytometry; in the data active means inhibition above about 30%; inconclusive means no clear call, values can overlap the other calls
Anthrax LF prot: inhibitors of Bacillus anthracis lethal factor protease; multiplex microsphere protease cleavage assay, LF; inhibition, % at 10 µM; 360,000 tested, 0.12% active; P15917; in the data active means inhibition above about 30%; inconclusive means no clear call, values can overlap the other calls
Bead autofluor: compound fluorescence in toxin protease inhibitor counterscreen; compound autofluorescence counterscreen, microsphere flow cytometry; stronger effect = higher value; fluorescence intensity (no concentration beside the values); 360,000 tested, 3.1% active; AID 624483; in the data active means fluorescence intensity above about 16000; inconclusive means no clear call, values can overlap the other calls
Mtb FBA inh: inhibits M. tuberculosis FBA enzyme; 360,000 tested, 2.3% active; inhibition, % at 1 µM; purified M. tuberculosis FBA, fluorescence read-out
Target sequence (P9WQA3 whole entry, looked up): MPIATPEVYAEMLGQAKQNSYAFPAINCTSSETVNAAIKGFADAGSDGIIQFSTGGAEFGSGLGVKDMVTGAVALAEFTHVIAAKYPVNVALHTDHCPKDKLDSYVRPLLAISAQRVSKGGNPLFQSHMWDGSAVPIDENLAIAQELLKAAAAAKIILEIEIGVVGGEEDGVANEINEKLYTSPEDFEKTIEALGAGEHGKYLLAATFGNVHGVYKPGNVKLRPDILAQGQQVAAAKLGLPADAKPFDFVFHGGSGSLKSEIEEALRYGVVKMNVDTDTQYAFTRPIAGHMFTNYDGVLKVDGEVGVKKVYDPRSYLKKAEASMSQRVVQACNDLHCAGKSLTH
BoNT F protease: blocks Botulinum neurotoxin F light chain protease. inhibition, % at 10 µM. 360,000 tested, 0.22% active. Multiplex microsphere protease cleavage assay, flow cytometry; in the data active means inhibition above about 35%, passing the limit was not always enough; inconclusive means no clear call, values can overlap the other calls
Mtb FBA inh conf: confirmation of M. tuberculosis fructose-bisphosphate aldolase inhibitors; purified M. tuberculosis FBA, fluorescence read-out; 5,600 tested, 78% active; shares compounds with Mtb FBA inh; inhibition, % at 1 µM
GDH-TPI counter-2: inhibits GDH-TPI coupling enzymes, flagging Mtb FBA hits | shares compounds with Mtb FBA inh | GDH-TPI coupled enzyme counterscreen, fluorescence | inhibition, % at 1 µM | 5,600 tested, 81% active; in the data active means inhibition above about 10%
Each line names hits and unclear results; the compound was inactive in the other large screens (follow-up assays come after a bar, where shown). Unless noted, no stated cut-off is given here; in the data, active means inhibition above about 27%; inactive means the rest.

CCOc1ccc(-c2nc(C#N)c(N3CCN(C)CC3)o2)cc1	GDH-TPI counter-1 33.3, Mtb FBA inh 68.8 | Mtb FBA inh conf active | GDH-TPI counter-2 active
O=C(CCS(=O)(=O)c1cccc2nonc12)NCc1ccc(Cl)cc1	none
Cc1cc(F)ccc1C(O)c1ncc(-c2cccc3ccccc23)[nH]1 (centres undefined)	Mtb FBA inh 31.1 | Mtb FBA inh conf inactive | GDH-TPI counter-2 inactive
CCC(c1nnnn1C1CCCC1)N1CCC(C(N)=O)CC1 (centres undefined)	none
Cc1nc2nc(NCc3cccs3)nn2c(C)c1Cl	Mtb FBA inh 35.0 | Mtb FBA inh conf 62.2 | GDH-TPI counter-2 41.5
COc1ccc(C(=O)NNC2=NS(=O)(=O)c3ccccc32)cc1OC	none
CCCCN(CC)CCNC(=O)c1cc2c(=O)[nH]c3ccc(C)cc3c2s1	Mtb FBA inh 36 | Mtb FBA inh conf 59 | GDH-TPI counter-2 46
CC(C)Oc1ccc(C(=O)NCCCNC(=O)c2ccccn2)cc1	none
Cn1nnnc1SCC(=O)Nc1nn(-c2ccccc2)nc1C(N)=O	Mtb FBA inh 28 | Mtb FBA inh conf 132 | GDH-TPI counter-2 89
O=C(Nc1ccccc1N1CCCC1)c1cc2ccccc2o1	none
COc1cc(NC(=O)CSc2nnnn2C2CCCC2)cc(OC)c1	none
Cc1cccn2c(=O)c3cc(C(=O)NCCCn4ccnc4)n(C)c3nc12	Mtb FBA inh 59.0 | Mtb FBA inh conf 76.8 | GDH-TPI counter-2 53.4
COc1ccc2c(O)c(-c3c(C)cc(C)cc3C)c(=O)[nH]c2c1	Mtb FBA inh 46.4, BoNT F protease inconclusive | Mtb FBA inh conf inactive | GDH-TPI counter-2 inactive
Cc1nnc(NC(=O)c2oc3ccccc3c2C)s1	none
COc1cc2c3nc4n(c(=O)c3n(CC(=O)NCC3CCCO3)c2cc1OC)CCS4 (centres undefined)	Mtb FBA inh 62.6 | Mtb FBA inh conf 179.8 | GDH-TPI counter-2 174.2
CCOCCCn1cnc2c3cc(F)ccc3n(C)c2c1=O	Mtb FBA inh 31.3 | Mtb FBA inh conf 162.6 | GDH-TPI counter-2 133.2
CCc1cc(C(=O)N(C)CC(=O)Nc2c(Cl)cccc2Cl)sc1C	none
CSc1ccc(CN2C(=O)C(C)ON=C2c2ccccc2F)cc1 (centres undefined)	none
CN(C(=O)c1cccs1)c1ccccc1C(=O)O	Mtb FBA inh 27 (no result: BoNT A protease, Anthrax LF prot, Bead autofluor, BoNT F protease) | Mtb FBA inh conf inactive | GDH-TPI counter-2 inactive
O=c1c2c(nc3c(-c4ccc(Cl)cc4)c[nH]n13)CCCC2	none
COC(=O)C(C(=O)Nc1ccccc1C)C1CCCCCC1 (centres undefined)	none
Cc1nc2nc(-c3ccco3)nn2c(C)c1Cl	Mtb FBA inh 38.4 | Mtb FBA inh conf 37.0 | GDH-TPI counter-2 34.5
Cc1ccc(C(=O)N/N=C\c2ccc3c(c2)OCO3)cn1	none
Cc1cc(OCC(=O)NC2CC(C)(C)NC(C)(C)C2)c2c(C)cc(=O)oc2c1	Mtb FBA inh 94 | Mtb FBA inh conf 132 | GDH-TPI counter-2 114
N#C/C(=C\c1cccs1)C(=O)NCc1ccco1	none
COC(=O)C1=CN(Cc2ccc(OC)cc2)C=C(C(=O)OC)C1c1ccsc1	Mtb FBA inh 98 | Mtb FBA inh conf 131 | GDH-TPI counter-2 86
CCN(CC(=O)Nc1cccc(C(C)=O)c1)S(=O)(=O)c1ccc(C)cc1	none
N#Cc1ccc(-c2csc(NC(=O)c3ccc(S(=O)(=O)N4CCc5ccccc5C4)cc3)n2)cc1	none
Cc1ccc(S(=O)(=O)N2CN(Cc3ccco3)c3nc4ccccc4nc32)cc1	none
CCc1cccc(Nc2c([N+](=O)[O-])cc(C(=O)N3CC(=O)Nc4ccccc43)cc2[N+](=O)[O-])c1	Mtb FBA inh 111 | Mtb FBA inh conf 145 | GDH-TPI counter-2 103
CC1=CC(=O)Nc2ncccc2O1	Mtb FBA inh 61 | Mtb FBA inh conf 84 | GDH-TPI counter-2 76
COc1cccc(CNC(=O)CN(C)S(=O)(=O)c2cccc3cccnc23)c1	none
Nc1c(-c2ccccc2)nc(Cl)nc1-c1ccccc1	Mtb FBA inh 43 | Mtb FBA inh conf inactive | GDH-TPI counter-2 inactive
CC1(C)Cc2c(C#N)c(N3CCN(C(=O)c4ccco4)CC3)nc(Cc3ccccc3)c2CO1	none
COc1ccc(NC(=O)C2CCN(c3ncnc4c3nc3n4CCCCC3)CC2)cc1Cl	none
C=CCc1ccccc1OCCn1ccnc1	none
O=c1nc2cccc3c2=c(/c1=C(\O)c1ccccc1)c1ccccc1c3=O	Mtb FBA inh 29 | Mtb FBA inh conf inactive | GDH-TPI counter-2 inactive
CCOc1ccc(-c2nc(C#N)c(N3CCCCCC3)o2)cc1	Mtb FBA inh 99.8 | Mtb FBA inh conf 45.6 | GDH-TPI counter-2 42.3
O=C(CC1CCCC1)N1CCN(S(=O)(=O)c2ccc(F)cc2)CC1	none
COc1ccc(-c2nc3nc(C)cc(C)n3n2)cc1	Mtb FBA inh 57.2 | Mtb FBA inh conf 49.5 | GDH-TPI counter-2 38.0
CC1CCCCN1c1ccc(N)cc1C(N)=O (centres undefined)	none
CC1Cc2c([nH]c3ccccc23)C(=O)N1 (centres undefined)	Mtb FBA inh 32 | Mtb FBA inh conf active | GDH-TPI counter-2 148
CN(C)S(=O)(=O)c1ccc(S(=O)(=O)NCc2cccs2)cc1	none
CCN(CC)C(=O)CSc1nc(-c2cccs2)cc(-c2cccs2)c1C#N	none
CSc1ccc(/C=C/C(=O)N2CCCN(C)CC2)cc1	Mtb FBA inh 32 | Mtb FBA inh conf 52 | GDH-TPI counter-2 45
O=c1[nH]c(N2CCOCC2)cc2ccccc12	Mtb FBA inh 45 | Mtb FBA inh conf 144 | GDH-TPI counter-2 100
Cc1cc(OC(C)C(=O)NCCN2CCOCC2)c2c(C)c(C)c(=O)oc2c1 (centres undefined)	Mtb FBA inh 51 | Mtb FBA inh conf 116 | GDH-TPI counter-2 94
Cc1ccc(C2=NC3(CCCCCC3)NC2=S)cc1	none
Cc1cc(C)cc(Oc2coc3c(CN(C)C)c(O)ccc3c2=O)c1	Mtb FBA inh 91.9 | Mtb FBA inh conf 77.3 | GDH-TPI counter-2 67.5
CCN1CCN(c2cc(-c3ccccc3)nc3cc(-c4cccc(F)c4)nn23)CC1	Mtb FBA inh 42 | Mtb FBA inh conf 76 | GDH-TPI counter-2 53
Cc1nc(SCC(=O)c2cc(C)n(C3CC3)c2C)c2ccccc2n1	none
CCOc1ccc(/C=N/NC(=S)NC2CC3CCC2C3)cc1 (centres undefined)	Mtb FBA inh 30.6 (no result: BoNT A protease, Anthrax LF prot, Bead autofluor, BoNT F protease) | Mtb FBA inh conf inactive | GDH-TPI counter-2 inactive
CN1CC=C2C(C#N)=C(N)C(C#N)(C#N)C(c3ccsc3)C2C1 (centres undefined)	Mtb FBA inh 29.9 | Mtb FBA inh conf 79.2 | GDH-TPI counter-2 65.0
NC(=O)CC1C(=O)N(c2ccccc2)C(=S)N1NC(=O)c1ccccc1 (centres undefined)	none
